Most compounds without a hit are left out; they make up all but 5.4% or so of the library.
CSC inhib – cancer stem cell inhibition | cancer stem cell-like cells viability, luminescence | 300,000 tested, 1.1% active | inhibition, % at 7.5 µM; in the data active means inhibition above about 75%; tested in HMLE shEcad cells
PP5 primary – PP5 (human) phosphatase inhibition. AID 1987. purified PP5c, OMFP substrate fluorescence. inhibition, % at 6.7 µM. P53041. 320,000 tested, 0.18% active;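 active means inhibition above the campaign's mean inhibition across all tested compounds plus 3 SD, cut at about 9.5% in these data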;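 further: 0% = DMSO only and 100% = 100 µM cantharidin control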
Calb FLC – affects C. albicans growth with fluconazole; C. albicans CaCi-2 (fluconazole-resistant clinical isolate) + fluconazole, Alamar Blue growth, 48 h; growth inhibition, % (test concentration not listed); 300,000 tested, 0.57% active; AID 1979;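 active means growth inhibition above about 58% in most replicates, limit read from the data, passing the limit was not always enough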;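 further: all wells also contain fluconazole at 8 µg/ml as a sub-toxic cotreatment; 0% = median of DMSO wells and 100% = median of geldanamycin control wells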
PP1 counter – PP1-alpha (human) inhibition in PP5 counter-screen; P62136; inhibition, % at 6.7 µM; purified PP1alpha, OMFP fluorescence; 320,000 tested, 0.9% active;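 active means inhibition above the mean inhibition of all tested compounds plus 3 SD, computed separately for each screening campaign, cut at about 15% in these data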
Target sequence (P62136 whole entry, looked up): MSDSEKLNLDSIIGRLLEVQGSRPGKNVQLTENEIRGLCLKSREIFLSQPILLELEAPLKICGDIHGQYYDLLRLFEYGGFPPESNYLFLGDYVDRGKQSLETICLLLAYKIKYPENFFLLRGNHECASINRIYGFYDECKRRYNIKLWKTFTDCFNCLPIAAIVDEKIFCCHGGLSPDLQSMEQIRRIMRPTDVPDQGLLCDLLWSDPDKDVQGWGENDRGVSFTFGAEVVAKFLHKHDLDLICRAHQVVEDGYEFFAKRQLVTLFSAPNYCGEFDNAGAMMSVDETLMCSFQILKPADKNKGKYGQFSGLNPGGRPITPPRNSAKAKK
ALR inh – human ALR oxidase inhibition via reduced H2O2. inhibition, % (test concentration not listed). 290,000 tested, 3.8% active. P55789. purified ALR, DTT oxidation, H2O2 HRP-luminol luminescence;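 active means mean replicate inhibition above about 79%, with every replicate also reaching it, limit read from the data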
Target sequence (P55789 whole entry, looked up): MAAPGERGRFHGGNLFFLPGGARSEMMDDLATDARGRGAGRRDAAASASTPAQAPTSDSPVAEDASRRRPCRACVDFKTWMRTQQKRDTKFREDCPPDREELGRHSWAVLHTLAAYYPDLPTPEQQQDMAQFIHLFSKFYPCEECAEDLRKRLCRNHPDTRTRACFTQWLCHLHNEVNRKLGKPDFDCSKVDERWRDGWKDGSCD
PP5 inh confirm – PP5 (human) inhibition, confirmation. inhibition, % at 6.7 µM. Purified PP5, fluorogenic phosphatase substrate, fluorescence. 460 tested, 22% active. shares compounds with PP5 primary; in the data active means inhibition above about 9.5%
PP1 inh counter – counter-screen for PP5 inhibitors: human PP1 phosphatase inhibition; shares compounds with PP5 primary; PP1 enzyme, fluorescent phosphatase substrate; inhibition, % at 6.7 µM; 460 tested, 4% active; AID 2355; in the data active means inhibition above about 16%
Starred values were filed as active, the others as inactive; ? = inconclusive; . = no result given.

SMILES	CSC inhib	PP5 primary	Calb FLC	PP1 counter	ALR inh	PP5 inh confirm	PP1 inh counter
Cc1nnc(SCc2ccccc2)[nH]c1=O	14	-2	-24	-4	-22	.	.
CCCOc1ccc(-c2nc(-c3ccc([N+](=O)[O-])cc3)cs2)cc1	1	0	.	-2	29	.	.
CCN1/C(=C\C=C2\C(=O)N(C)C(=S)N2C)Sc2ccccc21	5	0	-3	0	21	.	.
Cc1ccc(NC2=C(N3CCOCC3)C(=O)c3ccccc3C2=O)cc1	-2	10*	39	1	8	30*	-1
CC(=O)Nc1cc(C(=O)N(C)Cc2ccccc2)ccc1S(=O)(=O)c1ccc(C)cc1	.	-2	-4	-1	.	.	.
O=C1c2ccsc2SCCN1Cc1ccccc1	-5	-1	-36	-6	-12	.	.
Fc1cccc(CSc2ccc(-c3ccco3)nn2)c1	44	1	15	1	50	.	.
Cn1nnnc1NCc1cccc(Cl)c1Cl	-17	15*	-1	1	-6	-1	-3
Cc1ccc(S(=O)(=O)N2CCN(C(=O)CN3CCOCC3)C2C(C)C)cc1 (stereo not drawn)	-1	12*	-1	-5	0	-6	-5
O=C(Nc1ccc(Cl)cc1)N1CCCN(c2ccc(C(F)(F)F)cc2[N+](=O)[O-])CC1	83*	12*	1	0	5	5	3
Cc1ccc(C)c(S(=O)(=O)N2CCN(c3nc(CN4CCOCC4)nc4sc(C)c(C)c34)CC2)c1	.	4	.	13	.	.	.
CC1(OC(=O)C2CCCC2)C(=O)C=C2C=C(c3ccsc3)N(CCCCO)C=C2C1=O (stereo not drawn)	-3	10*	25	0	.	44*	18*
O=C(NCC1CCCO1)c1cc2c([nH]c3ccccc32)c(-c2cccc(Cl)c2)n1 (stereo not drawn)	44	11*	4	11	2	3	6
O=C(O)c1nn(-c2cccc(C(F)(F)F)c2)ccc1=O	1	1	11	-1	1	.	.
O=C(COc1ccccc1)Nc1nnc(-c2ccco2)o1	26	-1	-6	-1	?	.	.
CC(=O)Nc1ccccc1NC(=O)C/C(C)=N/NC(=O)C(=O)N1CCCCC1	.	1	-3	0	.	.	.
O=C(Nc1c(F)cc(F)cc1Br)c1cc(-c2ccccc2)on1	13	12*	9	-3	.	-3	-2
CC(=O)NC(Cc1ccc(F)c(F)c1)C(=O)NC1CCN(S(=O)(=O)c2ccc(C)cc2)CC1 (stereo not drawn)	.	.	0	.	.	.	.
CN(C)S(=O)(=O)c1ccc(NC(=O)c2cc3ccccc3o2)cc1	1	10*	-33	4	-10	-4	-2
NCC(O)COCCC12CC3CC(CC(C3)C1)C2 (stereo not drawn)	-13	-1	-32	-3	-5	.	.
Cc1ccc(S(=O)(=O)N(C)CCCC(=O)NCc2ccc3c(c2)OCO3)cc1	-4	4	-39	0	-9	.	.
CCOC(=O)NC(NC(=S)Nc1ccccc1[N+](=O)[O-])C(Cl)(Cl)Cl (stereo not drawn)	-18	11*	3	-5	18	-6	-4
Cc1ccccc1CSc1nnc(-c2ccccn2)n1C	-10	23*	18	1	-2	-3	-1
CC(=O)C1=C(C)OC2(O)c3ccccc3C(=O)C12O (stereo not drawn)	-5	14*	35	9	28	35*	3
O=C1C(Cl)=C(NCC2CCCO2)C(=O)N1c1ccccc1 (stereo not drawn)	-13	1	-3	-3	0	.	.
SMILES	CSC inhib	PP5 primary	Calb FLC	PP1 counter	ALR inh	PP5 inh confirm	PP1 inh counter
Cc1ccccc1S(=O)(=O)N(CC(O)CN1C(=O)NC(C)(C)C1=O)c1ccccc1 (stereo not drawn)	-13	10*	-9	3	2	-5	-3
COc1ccc(/C=C/c2c(-c3ccccc3OC)sc3ccccc23)cc1OC	6	.	.	.	6	.	.
COc1cccc(CN(C)CC(=O)NCc2ccc(F)cc2)c1OC	-7	12*	-7	-9	4	-7	-5
COc1ccc(CCNc2nc(-c3sc(N)nc3C)cs2)cc1OC	.	3	5	-8	-28	.	.
CCn1cnc2cc(NCc3ccccc3Cl)ccc21	-4	2	24	0	46	.	.
C=CC(=O)N1c2ccccc2Sc2ccc(NC(=O)OCC)cc21	32	2	-5	4	25	.	.
CCCc1[nH]c2ccc(C#N)cc2c1CCC	82*	13*	-22	2	97*	7	6
CC(=O)c1ccc(NC2=C(N3CCOCC3)C(=O)c3ccccc3C2=O)cc1	5	10*	15	4	33	16*	0
Cc1ccc(-c2nc(N)sc2-c2ccc(C)cc2)cc1	.	.	27	.	.	.	.
COCCOn1c(SCCOC)nc2ccccc2c1=O	-10	2	-4	-2	-2	.	.
O=S1(=O)CCC(NC(=S)NCCNC(=S)NC2CCS(=O)(=O)C2)C1 (stereo not drawn)	.	0	27	-1	-1	.	.
COC(=O)c1ccc(C2C(C(=O)OCC(C)C)=C(C)N=C3SCCC(=O)N32)cc1 (stereo not drawn)	-7	10*	27	1	-14	-1	1
Cc1cc(C)c2nc(C)cc(Nc3ccc(C(=O)N4CCOCC4)cc3)c2c1	12	11*	17	1	-8	-4	-4
CN(C)S(=O)(=O)c1cccc(NC(=O)c2ccncc2)c1	2	4	-3	-1	-4	.	.
COc1ccc(N2CCN(C(=O)COC(=O)c3oc4ccccc4c3C)CC2)cc1	.	3	.	0	11	.	.
CCc1ccccc1NC(=O)C1C2C=CC(O2)C1C(=O)O (stereo not drawn)	-3	21*	4	7	-1	-2	4
Cc1ccc(-c2cc(C(=O)NCc3cccs3)no2)cc1	-13	9.9*	-1	-4	0	-3	-4
Cc1ccc(NC(=O)CCC(=O)N2CCOc3ccccc32)c(Cl)c1	-2	3	0	-6	-7	.	.
Cn1c2ccccc2c(=O)n2c(=O)c3ccccc3cc12	10	11*	?	0	54	29*	-4
CCNc1nc(NCC)nc(SCCOC(=O)Nc2ccccc2)n1	0	1	1	0	2	.	.
CC(=O)Nc1nc(-c2ccc3c(c2)OCO3)cs1	3	2	1	-4	-4	.	.
Cc1cc(OCC(=O)c2ccc(Br)cc2)ccc1N1C(=O)CCC1=O	3	13*	3	-2	-9	-6	-3
CC(=O)N=c1sccn1CC(O)c1ccccc1 (stereo not drawn)	-3	1	.	-1	-64	.	.
CCOC(=O)COc1ccc(S(=O)(=O)N2CCN(C(=O)OCC)CC2)cc1	-1	3	4	1	-5	.	.
